Each structure is given as a SMILES string. Compounds without any hit were thinned out: in the full panel of roughly 83,000, 20% have a hit.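 Activity criterion: percent growth below 10, measured after cells in 96-well plates were exposed to a single compound concentration for 48 hours.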 Values without a mark were called inactive. Active and inactive are the calls of the source.

The assay has as its system SR leukemia. In words: NCI-60 one-dose screen, 48 h (100 = growth as untreated, 0 = no growth, -100 = all killed). To be noted: 10 µM unless noted.
`ClC(Cl)c1nc(-c2cccs2)n2nc(-c3ccccc3)cc2n1`: the growth is 58.1%. The value for `O=C(COc1ccc(C2SCC(=O)N2c2ccccc2)cc1)c1ccccc1` (centres undefined) was 91.5%; that for `c1ccc(-c2n(Cc3ccc4ccccc4c3)c3c4ccccc4c4ccccc4c3[n+]2Cc2ccc3ccccc3c2)cc1` was -44.4% (active). With `O=C1[C@@H]2Cc3c([nH]c4ccccc34)[C@H](c3c(Cl)cccc3Cl)N2C(=O)CN1C1CCN(Cc2c(F)cccc2F)CC1`, the growth is 35.4%. `NCCN1CCN(c2nc(-c3ccccc3)nc3nc(-c4ccccc4)oc23)CC1`: the growth was 20.7%. The same measure for `C/C(=C(/C)C1CC1CCN(C(=O)c1ccccn1)S(=O)(=O)c1ccc(C)cc1)C1CCCCC1` (centres undefined): 105%; for `Cc1nn(-c2ccccc2)cc1/C=N/Nc1nc(Nc2ccccc2)nc(Nc2ccc(S(N)(=O)=O)cc2)n1`: 33.6%; for `Brc1cccc(/C=N/Nc2nc(N/N=C/c3cccc(Br)c3)nc(N3CCOCC3)n2)c1`: 7.93% (active). In the case of `COc1cc(/C=C2\SC(=O)NC2=O)ccc1OCC(=O)Nc1ccc(C(=O)/C=C/c2cc3ccccc3nc2Cl)cc1`, the growth was 27.7%. Turning to `O=c1oc2ccc(-c3ccc(F)cc3F)cc2c(=O)n1-c1ccc(F)c(F)c1`, the growth was 27.5%. The same measure for `CC[C@@](C)(NC(=O)C(C)(C)NC(=O)[C@@H](NC(=O)[C@@H]1CCCN1C(=O)C(C)(C)NC(=O)[C@H](CC(C)C)NC(=O)CNC(=O)C(C)(C)NC(=O)[C@@H](NC(=O)C(C)(C)NC(=O)[C@H](CCC(N)=O)NC(=O)[C@H](C)NC(=O)C(C)(C)NC(=O)[C@H](C)NC(=O)C(C)(C)NC(=O)[C@@H]1CCCN1C(=O)C(C)(C)NC(C)=O)C(C)C)C(C)C)C(=O)N[C@@H](CCC(N)=O)C(=O)N[C@@H](CCC(N)=O)C(=O)N[C@H](CO)Cc1ccccc1`: 22.2% [4.25 µM]; for `O=C(/C=C/c1cn(-c2ccccc2)nc1-c1ccc(Cl)cc1)c1cc2ccccc2oc1=O`: 45.2%; for `CCN1C(=O)N(CC)C2SC(N/N=C/c3ccc(OC)cc3)=NC21` (centres undefined): 19.3%. Turning to `O=C(O)c1ccc(-n2cc(CNc3ccc(F)cc3)c(-c3ccc(C(F)(F)F)cc3)n2)cc1`, the growth was 109%. The same measure for `COc1cc(/C=C/C(=O)c2ccc(NC(=O)COc3cccc4cccnc34)cc2)cc(OC)c1OC`: 11.4%; for `COc1cc(CNC(=O)Cc2ccccc2[N+](=O)[O-])ccc1OCC(=O)NO`: 97.4%; for `Oc1ccc(CSc2nnc(-c3cnccn3)o2)c2cccnc12`: 20.5%. The value for `O=C(NCCCNc1cc(-c2cn(-c3ccccc3)nc2-c2cccc(O)c2)ccn1)Nc1ccc(F)cc1` was 17.4%; that for `COc1ccc(-c2nn(-c3ccccc3)cc2/C=C/C(=O)c2ccc(NC(=O)CCCCCCC(=O)NO)cc2)cc1` was 110%; that for `O=C1[C@H]2Cc3c([nH]c4ccccc34)[C@@H](c3c(Cl)cccc3Cl)N2C(=O)CN1C1CCN(Cc2ccccc2)CC1` was 32.7%. The value for `COc1cccc(/C=C/C(=O)c2ccc(NC(=O)COc3cccc4cccnc34)cc2)c1` was 74.6%; that for `CCCC(=O)NC(c1cccnc1)c1cc(Cl)c2cccnc2c1O` (centres undefined) was 39.6%. For the compound `C/C(=N/Nc1nc(N/N=C(/C)c2ccc([N+](=O)[O-])cc2)nc(N2CCOCC2)n1)c1ccc([N+](=O)[O-])cc1`, the growth was 113%. The value for `Oc1ccc(CSc2nnc(-c3cnccn3)n2-c2ccccc2)c2cccnc12` was 42.1%; that for `CCOC(=O)C1=C(C)Nc2nc3ccccc3n2C1c1ccccc1` (centres undefined) was 68.9%; that for `Oc1ccc(CSc2nnc(-c3ccc(Br)cc3)o2)c2cccnc12` was 42.3%. In the case of `CNC(=O)c1cc(N2CCc3cc(NC(=O)Nc4ccc(Cl)c(Cl)c4)ccc32)ccn1`, the growth is 64.4%. The value for `COc1cc2cc(Oc3ccc(NC(=O)Nc4cc(C(F)(F)F)cc(C(F)(F)F)c4)cc3)c(C)nc2cc1OCCN(C)C` was 121%; that for `Cc1cc(O)c(=O)cc2c1C[C@H]1CC(C)(C)/C=C/C[C@]3(C)Oc4cc(=O)c(O)cc(C)c4C[C@H]3C[C@H](O)[C@@]1(C)O2` was 4.18% (active). The value for `COc1ccc(-c2nnc(SCc3ccc(O)c4ncccc34)n2-c2ccccc2)cc1` was 34.3%; that for `O=C(CCCCCCN1CC(=O)N2[C@@H](c3ccc(Cl)c(F)c3)c3[nH]c4ccccc4c3C[C@H]2C1=O)NO` was 45.1%. The value for `Oc1ccc(CSc2nnc(-c3ccccc3)n2-c2ccccc2)c2cccnc12` was 33.6%; that for `Cc1ccc(NC(=O)c2ccc(CN3CCN(C)CC3)c(C(F)(F)F)c2)cc1Oc1ccc(-c2[nH]nc3ncnc(N)c23)cc1` was 2.87% (active). For `CC(c1ccccc1)N1C(=O)/C(=C/c2csc(C#N)n2)SC1=S` (centres undefined), the growth was 48.9%. Regarding `O=C(COc1ccc(C2SCC(=O)N2c2ccc(F)cc2)cc1)c1ccccc1` (centres undefined), the growth is 65.1%. The same measure for `COc1ccc(-c2nnc(SCc3ccc(O)c4ncccc34)o2)cc1`: 45.8%; for `O=c1[nH]c(CNc2ccc(NCc3c(-c4ccccc4)no[n+]3[O-])cc2)nc2c1cnn2-c1ccccc1`: 45.7%; for `COc1ccc(N)cc1C(=O)Nc1cccc(-c2cc(=O)c3c(OC)c(OC)c(OC)cc3o2)c1`: 40.9%.

`CCCC(=O)NC(c1cccnc1)c1cc(C(C)=O)c2cccnc2c1O` (centres undefined): the growth is 52.5%.

Values taken from PubChem BioAssay (NCI).
